# Inconclusive results are not listed. Active and inactive are the calls of the source. How the source made its calls: active means hit-call score of the fitted dose curve at least 0.9, where 1 is the maximum; inconclusive means response in the unintended direction; inactive means score below 0.9.
# Assay: ACEA_ER_AUC_viability: ACEA Biosciences xCELLigence Real-Time Cell Analysis on Estrogen Receptor Agonism for Viability (AID 2283782)
# Method in brief: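 Read-out: real-time electrical impedance (RT-CES) area under curve, loss of signal taken as reduced viability, normalized to DMSO baseline. T-47D cells, charcoal-stripped serum medium, compounds up to 100 uM final, continuous exposure, 80 h.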
SMILES,outcome,AC50
CCCCCCOC(=O)CCCCC,inactive,
CCC(C)(O)CCC=C(C)C (centres undefined),,79.1 µM (active)
CC1=CCC2C(C1)C2(C)C (centres undefined),inactive,
O=S(=O)(O)NC1CCCCC1,,50 µM (active)
CNC[C@H](O)c1cccc(O)c1,,50 µM (active)
O=C(O)Cc1cccc2ccccc12,inactive,
c1ccc(CCCc2ccccn2)cc1,inactive,
CCCCC(CC)COC(=O)/C=C\C(=O)OCC(CC)CCCC (centres undefined),,27.4 µM (active)
CCN(CC)c1ccc2c(-c3ccccc3C(=O)O)c3ccc(=[N+](CC)CC)cc-3oc2c1,,29.1 µM (active)
NCCNCCN,inactive,
CCCCCCCCCCN,,45.2 µM (active)
O=P(c1ccccc1)(c1ccccc1)c1ccccc1,inactive,
CC(CCO)CCc1ccccc1 (centres undefined),,50 µM (active)
CCCC(=O)c1cc(O)c(O)cc1O,inactive,
CC(C)=CCCC(C)CC=O (centres undefined),inactive,
CC(C)(N)CO,inactive,
NCCCCCCN,inactive,

SMILES,outcome,AC50
O=C1CCc2ccccc2O1,,38 µM (active)
Clc1cccc(Cl)n1,inactive,
CCC(=O)/C=C/C1C(C)=CCCC1(C)C (centres undefined),inactive,
CCCC(C)C=O (centres undefined),,20.8 µM (active)
CCCC(=O)OCCC(C)CCC=C(C)C (centres undefined),,77.8 µM (active)
CCCCCCCCC=O,inactive,
O=[N+]([O-])c1cc(C(F)(F)F)ccc1Cl,,49.8 µM (active)
OCCN1CCNCC1,inactive,
CC(C#N)(CCC(=O)O)N=NC(C)(C#N)CCC(=O)O (centres undefined),inactive,
CC1CCC(C(C)(C)O)CC1 (centres undefined),inactive,
O=c1oc(=O)c2cc3c(=O)oc(=O)c3cc12,inactive,
CC(C)=CCC[C@H](C)CC=O,inactive,
C=CC(C)(CCC=C(C)C)OC=O (centres undefined),inactive,
CC(=O)c1c(C)cc(C(C)(C)C)cc1C,,77.7 µM (active)
CCCCO,,35.2 µM (active)
COC(=O)c1ccc(C)cc1,inactive,
CC(C)=CCC/C(C)=C/COC=O,inactive,
